The values below come from PubChem BioAssay (NCI).

This is part of a sample that, as a whole, favours compounds with a hit. Of some 83,000 tested, about 20% had one in any assay.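 The test compound was applied at a single concentration to cells in 96-well plates for 48 hours, and percent growth was recorded.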 The source made the active and inactive calls. Rule for the calls: active = growth percent below 10; inactive = the rest.

For the first assay, the system named is HT29 colon. As to the kind of experiment: NCI-60 one-dose screen, 48 h (100 = growth as untreated, 0 = no growth, -100 = all killed). To be noted: 10 µM.
As for `Cc1cc(C)c(N)c(S(=O)(=O)O)c1`, the growth is 103% (inactive).
Same read-out and setting: in the case of `CC1CCC(C(=O)O)N1` (stereo not drawn) it was 94.1% (inactive); in that of `S=c1sc2ccccc2n1CN1CCCCC1`, 101% (inactive); in that of `CCCCC/C=N/Nc1nc(C)cc(=O)[nH]1`, 105% (inactive).
`CCOC(=O)C(O)C(O)C(=O)OCC` (stereo not drawn): the growth was 105% (inactive).
Still for that read-out and setting: in the case of `CC(=O)NCc1cc(C)c(C)cc1C` it was 97.2% (inactive).
The same measure, in the same setting: for `CCN=c1cc2sc3cc(NCC)c(C)cc3nc-2cc1C` the value was 16.7% (inactive); for `COc1cc(-c2ccc(NC(=O)NC3CC3)c(OC)c2)ccc1NC(=O)NC1CC1`, 48.6% (inactive).
The same measure, in the same setting: for `O=C(NC1CCCCC1)OCc1c(COC(=O)NC2CCCCC2)c(-c2ccc(Cl)c(Cl)c2)n2c1CCC2` the value was 26.7% (inactive).
Consider `COC(=O)c1ccccc1Br`, for which the growth is 110% (inactive).
`COS(=O)(=O)c1ccc(Br)cc1`: the growth was 107% (inactive).
Turning to `COc1cc(C(=O)NC(=S)Nc2ccc3ccccc3c2)cc(OC)c1OC`, the growth was 100% (inactive).
On the same count and under the same terms, in the case of `CC(=O)OCC(=O)[C@@]1(O)CC[C@H]2[C@@H]3CC[C@@H]4C[C@H](O)CC[C@]4(C)[C@H]3C(=O)C[C@@]21C` it was 117% (inactive); in that of `O=C1C=C(Nc2ccc([N+](=O)[O-])cc2)c2ccccc2C1=O`, 99.4% (inactive).
On the same count and under the same terms, for `CNC(=O)c1ccccc1CC1(O)c2ccccc2Oc2ccccc21` the value was 7.73% (active).
The same measure, in the same setting: for `O=C(O)C(O)c1ccccc1` (stereo not drawn) the value was 115% (inactive); for `CCCCC1(CC)COC(CCC)OC1` (stereo not drawn), 103% (inactive); for `CCOC(=O)c1ccc(NC(=S)P(=O)(c2ccccc2)c2ccccc2)cc1`, 111% (inactive).
In the case of `CCCCCCCCCCCCCCCCC1CC(=O)OC1=O` (stereo not drawn), the growth is 109% (inactive).
On the same count and under the same terms, in the case of `COc1cc2c(cc1OC)[C@H](C(=O)O)[C@@H](c1ccc(OC(C)C)c(OC)c1)N(C)C2=O` it was 105% (inactive); in that of `CC1CC(O)CC(C)(C)C1` (stereo not drawn), 99.9% (inactive); in that of `Nc1ccc(C(=O)c2ccc(N)c(Br)c2)cc1Br`, -14.2% (active).
In the case of `NC(N)=Nc1cc2ccccc2c2ccccc12`, the growth is 65.3% (inactive).
On the same count and under the same terms, for `C[C@]12CC[C@@H]3c4ccc(OCC(=O)O)cc4CC[C@H]3[C@@H]1CCC2=O` the value was 104% (inactive); for `CNS(=O)(=O)c1ccc(Cl)c(Cl)c1`, 106% (inactive); for `C=CC(O)CCC` (stereo not drawn), 99.7% (inactive).
Same read-out and setting: for `O=P(O)(O)OCC(O)CO` (stereo not drawn) the value was 101% (inactive); for `O=C(O)CSCSCC(=O)O`, 107% (inactive); for `CCOC(=O)CCCS(C)(=O)=O`, 105% (inactive).
On the same count and under the same terms, in the case of `Cc1cc(Cc2cc(C)c(N)cc2N)c(N)cc1N` it was 95.9% (inactive); in that of `COCCOCCCl`, 105% (inactive).
Consider `COc1cc2nn(-c3ccccc3N)nc2cc1OC`, for which the growth was 103% (inactive).
For `CC1(O)CCCCC1O` (stereo not drawn), the growth was 106% (inactive).
Same read-out and setting: in the case of `O=C(CCl)Nc1ccc2c(c1)C(=O)c1ccc(NC(=O)CCl)cc1C2=O` it was -59.8% (active); in that of `C=CCNc1nnc(C)s1`, 116% (inactive).
Still for that read-out and setting: for `COc1cc(/C=N\Nc2ccccc2)ccc1OC(=O)c1ccccc1` the value was 72.5% (inactive); for `CCC(C#N)(CC)c1ccccc1`, 110% (inactive); for `O=C1C[C@H](c2ccccc2)[C@H](c2ccccc2)C1`, 105% (inactive).
Still for that read-out and setting: for `Cn1cnc2nc(Cl)nc(Cl)c21` the value was -29.9% (active).

In another assay the test system is SNB-75 CNS. Described as above. Conditions: 10 µM.
For `Cc1cc(C)c(N)c(S(=O)(=O)O)c1`, the growth is 101% (inactive).
Still for that read-out and setting: in the case of `CC1CCC(C(=O)O)N1` (stereo not drawn) it was 83.3% (inactive).
The same measure, in the same setting: for `S=c1sc2ccccc2n1CN1CCCCC1` the value was 77.6% (inactive).
Still for that read-out and setting: in the case of `CCCCC/C=N/Nc1nc(C)cc(=O)[nH]1` it was 99.2% (inactive); in that of `CCOC(=O)C(O)C(O)C(=O)OCC` (stereo not drawn), 99% (inactive); in that of `CC(=O)NCc1cc(C)c(C)cc1C`, 87.9% (inactive).
Regarding `CCN=c1cc2sc3cc(NCC)c(C)cc3nc-2cc1C`, the growth is 52% (inactive).
The same measure, in the same setting: in the case of `COc1cc(-c2ccc(NC(=O)NC3CC3)c(OC)c2)ccc1NC(=O)NC1CC1` it was 89.4% (inactive); in that of `O=C(NC1CCCCC1)OCc1c(COC(=O)NC2CCCCC2)c(-c2ccc(Cl)c(Cl)c2)n2c1CCC2`, 15.7% (inactive); in that of `COC(=O)c1ccccc1Br`, 80.5% (inactive).
Same read-out and setting: for `COS(=O)(=O)c1ccc(Br)cc1` the value was 89.4% (inactive); for `COc1cc(C(=O)NC(=S)Nc2ccc3ccccc3c2)cc(OC)c1OC`, 92% (inactive); for `CC(=O)OCC(=O)[C@@]1(O)CC[C@H]2[C@@H]3CC[C@@H]4C[C@H](O)CC[C@]4(C)[C@H]3C(=O)C[C@@]21C`, 88.6% (inactive).
Still for that read-out and setting: for `O=C1C=C(Nc2ccc([N+](=O)[O-])cc2)c2ccccc2C1=O` the value was 42.9% (inactive).
With `CNC(=O)c1ccccc1CC1(O)c2ccccc2Oc2ccccc21`, the growth is 58.3% (inactive).
On the same count and under the same terms, for `O=C(O)C(O)c1ccccc1` (stereo not drawn) the value was 94.8% (inactive); for `CCCCC1(CC)COC(CCC)OC1` (stereo not drawn), 99.1% (inactive).
Still for that read-out and setting: in the case of `CCOC(=O)c1ccc(NC(=S)P(=O)(c2ccccc2)c2ccccc2)cc1` it was 101% (inactive); in that of `CCCCCCCCCCCCCCCCC1CC(=O)OC1=O` (stereo not drawn), 101% (inactive).
Take `COc1cc2c(cc1OC)[C@H](C(=O)O)[C@@H](c1ccc(OC(C)C)c(OC)c1)N(C)C2=O`: the growth was 90.4% (inactive).
The same measure, in the same setting: for `CC1CC(O)CC(C)(C)C1` (stereo not drawn) the value was 94% (inactive); for `Nc1ccc(C(=O)c2ccc(N)c(Br)c2)cc1Br`, -5.35% (active).
Still for that read-out and setting: in the case of `NC(N)=Nc1cc2ccccc2c2ccccc12` it was 57% (inactive); in that of `C[C@]12CC[C@@H]3c4ccc(OCC(=O)O)cc4CC[C@H]3[C@@H]1CCC2=O`, 83.5% (inactive).
As to `CNS(=O)(=O)c1ccc(Cl)c(Cl)c1`, the growth is 87.8% (inactive).
Same read-out and setting: in the case of `C=CC(O)CCC` (stereo not drawn) it was 95.7% (inactive).
Same read-out and setting: in the case of `O=P(O)(O)OCC(O)CO` (stereo not drawn) it was 84% (inactive); in that of `O=C(O)CSCSCC(=O)O`, 77.2% (inactive).
Turning to `CCOC(=O)CCCS(C)(=O)=O`, the growth was 86.2% (inactive).
On to `Cc1cc(Cc2cc(C)c(N)cc2N)c(N)cc1N`, for which the growth was 91.4% (inactive).
On the same count and under the same terms, in the case of `COCCOCCCl` it was 95.9% (inactive); in that of `COc1cc2nn(-c3ccccc3N)nc2cc1OC`, 72.6% (inactive).
On the same count and under the same terms, for `CC1(O)CCCCC1O` (stereo not drawn) the value was 96.5% (inactive); for `O=C(CCl)Nc1ccc2c(c1)C(=O)c1ccc(NC(=O)CCl)cc1C2=O`, -55.4% (active); for `C=CCNc1nnc(C)s1`, 102% (inactive).
Same read-out and setting: in the case of `COc1cc(/C=N\Nc2ccccc2)ccc1OC(=O)c1ccccc1` it was 85.4% (inactive).
For `CCC(C#N)(CC)c1ccccc1`, the growth was 84.6% (inactive).
On the same count and under the same terms, for `O=C1C[C@H](c2ccccc2)[C@H](c2ccccc2)C1` the value was 91.8% (inactive); for `Cn1cnc2nc(Cl)nc(Cl)c21`, 47.9% (inactive).
